Most compounds without a hit are left out; they make up all but 0.54% or so of the library.
MBNL1-CUG inh = blocks human MBNL1 binding to CUG repeat RNA | Q9NR56 | TR-FRET MBNL1-His/biotin-(CUG)12 binding, 665/545 ratio | Potency, µM (series often up to 57.5 µM), usual class: inhibitors | 280,000 tested, 0.036% active; active means well fitted inhibition curve with a large enough effect in the signal ratio, with a control signal flat, not every such curve was filed as active; inconclusive means small, poorly fitted or top-dose-only effect, or effect the other way, or a change in a side signal; inactive means no such curve, though single readings can be large or run the other way; the % refers to the signal ratio
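MBNL1-His + Biotin-(CUG)12, cpd titration 92 nM–58 uM; Tb anti-His Ab 0.055 ng/ul, SA-XL665 5 nM (final); 60 min RT; ratiometric 665/545 nm, Ex 340 nm; normalized to buffer and full-complex controls.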
Vif-APOBEC3F blk = inhibitors of Vif-A3F interaction. HeLa A3F-eYFP + Vif (tagged APOBEC3F with the HIV-1 protein that degrades it), YFP fluorescence increase. Potency, µM (highest dose often 46.1 µM). 390,000 tested, 0.2% active; further: nearly all actives have a fitted effect of over 65% in size
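HeLa cells stably expressing Vif plus C-terminally eYFP-tagged A3F were seeded, incubated overnight at 37 deg C, dosed with compound, incubated overnight again at 37 deg C. Yellow fluorescence (Ex 488/Em 500-530) reported blocked Vif-mediated A3F-eYFP degradation.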
uPA surface inh = cell surface uPA generation inhibition | cell surface uPA generation assay, qHTS | Potency, µM (highest dose often 38.3 µM), hits mostly inhibitors | 330,000 tested, 0.31% active | AID 540303; active means well fitted inhibition curve with a large enough effect; inconclusive means small, poorly fitted or top-dose-only effect; inactive means no such curve, though single readings can be large or run the other way; tested in mouse RAW 264.7 cells; further: nearly all actives have a fitted effect of over 55% in size
BCR signal inh = blocks chronic active B-cell receptor signaling. ABC-DLBCL IkBa-CBG/CBR reporter, luminescence ratio, 4 h. Potency, µM (doses to about 46.1 µM), most hits filed as inhibitors. 340,000 tested, 0.05% active; active means well fitted inhibition curve with a large enough effect in the signal ratio, with a control signal flat, not every such curve was filed as active; inconclusive means small, poorly fitted or top-dose-only effect, or effect the other way, or a change in a side signal; the % refers to the signal ratio
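Doxycycline induced both beetle luciferases in TMD8 lymphoma cells; IKK-driven degradation limits the IkappaBalpha-fused green signal, while red luminescence normalises for cell number and nonspecific effects. Compounds tested up to 46 uM, 4 hrs.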
Vif-APOBEC3G blk = inhibitors of Vif-APOBEC3G interaction; Q9HC16; HeLa A3G-eYFP + Vif (tagged APOBEC3G with the HIV-1 protein that degrades it), YFP fluorescence, overnight; Potency, µM (top dose mostly 46.1 µM), usual class: inhibitors; 410,000 tested, 0.076% active; AID 602310; further: nearly all actives have a fitted effect of over 60% in size
Target sequence (Q9HC16 whole entry, looked up): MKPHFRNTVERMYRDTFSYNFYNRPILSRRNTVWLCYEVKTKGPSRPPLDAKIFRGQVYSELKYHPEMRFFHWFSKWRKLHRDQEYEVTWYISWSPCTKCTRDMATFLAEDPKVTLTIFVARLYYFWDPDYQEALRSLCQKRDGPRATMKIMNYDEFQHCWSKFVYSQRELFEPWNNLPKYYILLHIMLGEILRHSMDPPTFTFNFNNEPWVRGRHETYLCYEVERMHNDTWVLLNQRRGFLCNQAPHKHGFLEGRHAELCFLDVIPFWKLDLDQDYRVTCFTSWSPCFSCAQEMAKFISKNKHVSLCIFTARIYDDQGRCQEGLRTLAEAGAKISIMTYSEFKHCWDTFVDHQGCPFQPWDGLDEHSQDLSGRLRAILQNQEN
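Read-out is eYFP fluorescence (Ex 488/Em 500-530) from Vif-expressing HeLa A3G-eYFP cells; more signal means A3G escaped Vif-mediated degradation. Cells plated overnight, compound pinned in, incubated overnight at 37 deg C.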
TCR act = activators of T cell receptors; primary human leukocytes, anti-CD3, IL-2 HTRF, 48 h; Potency, µM (doses to about 9.22 µM), most hits filed as activators; 330,000 tested, under 10 active
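Human primary leukocytes + a-CD3 beads + cpd, 48 hr; IL-2 in supernatant by HTRF (ex 320nm / em 665nm). No co-stimulatory signal supplied.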
MBNL1-CUG FRET = blocks human MBNL1 binding to CUG repeat RNA, TR-FRET validation | shares compounds with MBNL1-CUG inh | TR-FRET MBNL1-His / biotin-(CUG)12 binding, 60 min | Potency, µM (series often up to 57.6 µM), hits mostly inhibitors | 140 tested, 50% active
MBNL1-CUG Alpha = confirmation of MBNL1-(CUG)12 RNA binding inhibitors, orthogonal format; shares compounds with MBNL1-CUG inh; AlphaScreen MBNL1-His / biotin-(CUG)12 binding; Potency, µM (series often up to 57.7 µM), actives largely listed as inhibitors; 140 tested, 30% active; AID 493205
Hits are given with their value; - = inactive; ? = inconclusive; . = no result shown. Unless noted, the call rests on the fitted dose curve; in most records, active means well fitted curve in the direction sought with a large enough effect; inconclusive means small, poorly fitted or top-dose-only effect, or another doubt; inactive means no such curve, though single readings can be large; an effect the other way counts as inactive or inconclusive.

SMILES | MBNL1-CUG inh | Vif-APOBEC3F blk | uPA surface inh | BCR signal inh | Vif-APOBEC3G blk | TCR act | others
CCN(CC)C(=O)[C@H]1C[C@H](CC(=O)NCc2ccc(OC)c(OC)c2)C(=O)N2CCc3c([nH]c4ccc(Cl)cc34)[C@]12C | . | - | 10µM | ? | - | -
CCN(CC)C(=O)c1ccc(NC(=O)Nc2ccccc2F)cc1 | - | - | 4.47µM | ? | - | -
NCC(=O)c1cccc([N+](=O)[O-])c1 | . | . | . | . | - | .
CC(=O)c1sc(NC(=O)CCS(=O)(=O)c2ccc(C)cc2)nc1C | . | - | 11.2µM | ? | ? | -
O=C1NC(=O)N(Cc2ccc(F)cc2)C(=O)/C1=C\C=C\c1ccco1 | - | 10µM | - | ? | ? | -
Cc1ccc(S(=O)(=O)Cc2ccc(C(=O)N3CCN(c4cccc(C)c4C)CC3)o2)cc1 | - | - | 0.891µM | 12.6µM | - | -
O=Cc1c(C(=O)O)n(Cc2ccc(Cl)cc2)c2ccccc12 | - | 10µM | - | - | ? | -
OC[C@H]1O[C@@H](n2cnc3cc(Cl)c(Cl)cc32)[C@H](O)[C@@H]1O | . | - | 8.91µM | ? | - | -
COc1cc(NS(=O)(=O)c2cc(Br)cc3c2N(C(=O)C2CC2)CC3)cc(OC)c1 | . | - | . | ? | - | .
Cc1cc(C)cc(N2C(=O)NC(=O)/C(=C\C=C\c3ccco3)C2=O)c1 | - | - | - | ? | ? | -
COc1ccc2[nH]c3c(c2c1)CCN1C(=O)C(CC(=O)NCc2ccco2)C[C@H](C(=O)N(C(C)C)C(C)C)[C@@]31C (stereo partly specified) | . | - | ? | - | - | -
COc1ccc(-c2oc3cccnc3c2/C=C/c2ccc(OC)c(OC)c2)cc1 | - | - | - | ? | - | -
N[C@@H](Cc1ccc(N(CCCl)CCCl)cc1)C(=O)O | . | - | 2.51µM | - | - | -
COc1cc2c(c(OC)c1OC)-c1ccc(O)c(=O)cc1[C@@H](NC(C)=O)CC2 | . | - | 8.91µM | ? | ? | -
Cc1nccc(-c2cc(-c3ccc(Cl)cc3Cl)no2)n1 | . | - | - | ? | - | -
Cn1c(N)c(Sc2ccccc2[N+](=O)[O-])c(=O)n(C)c1=O | ? | ? | - | ? | - | -
Cc1cc(N(CCCl)CCCl)ccc1/C=N/N=C(\N)c1cnccn1 | . | - | - | . | - | -
O=C(NCc1c(-n2cccc2)sc2c1CCCC2)Nc1cccc(C(F)(F)F)c1 | . | ? | . | . | - | .
COc1ccc(S(=O)(=O)Cc2ccc(C(=O)N3CCC4(CC3)OCCO4)o2)cc1 | - | - | - | - | - | -
CC(C)c1ccc(N2C(=O)NC(=O)/C(=C/C=C/c3ccco3)C2=O)cc1 | - | ? | - | ? | 8.91µM | -
CC(O)C(C)OC(=O)[C@@H]1C[C@@H]2c3cccc4c3c(cn4C(C)C)C[C@H]2N(C)C1 (stereo partly specified) | . | . | . | . | . | . | MBNL1-CUG FRET=?;MBNL1-CUG Alpha=-
Cc1ccc(N2C(=O)NC(=O)/C(=C/C=C/c3ccco3)C2=O)cc1 | ? | ? | - | ? | ? | -
C=C1[C@@H](O)[C@H](Cc2ccccc2)N(Cc2ccccc2Br)S1(=O)=O | . | - | 10µM | . | ? | -
O=C(NCC1CC1)c1cc([N+](=O)[O-])cc([N+](=O)[O-])c1 | ? | - | - | - | - | -
Cc1cc(N(CCCl)CCCl)ccc1C=Cc1ccncn1 | . | 25.1µM | - | . | ? | -

Screens deposited in PubChem by National Center for Advancing Translational Sciences (NCATS).
